In PubChem BioAssay:
Active and inactive are the calls of the source.

Assays:
[1] = small molecules captured by biotinylated probe aFSTL3 – biochemical, small-molecule microarray, fluorescence 635/667, stem cell growth factor project, primary screen (AID 1064); conditions: higher = more signal;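 note: measures binding of the biotinylated anti-FSTL3 antibody to printed compounds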
[2] = binders from COS7 lysate, DM2A8 probe, primary screen, torsin A project, cell lysate, small-molecule microarray, fluorescence 635/667 (AID 1065); conditions: higher = more signal, COS7 lysate expressing mutant human TOR1A
[3] = small molecules captured by biotinylated probe aFGF2 – biochemical, small-molecule microarray, fluorescence 635/667, stem cell growth factor project, primary screen (AID 1067); conditions: higher = more signal;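 note: measures binding of biotinylated aFGF2 protein to printed compounds on slides; z-score merges feature fluorescence and signal-to-noise across triplicate slides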
[4] = small molecules captured by biotinylated probe aFGF10 – biochemical, small-molecule microarray, fluorescence 635/667, stem cell growth factor project, primary screen (AID 1071); conditions: higher = more signal;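 note: score merges 667 nm spot intensity and signal to noise from triplicate slides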
[5] = target: Neurogenic locus notch homolog protein 2 (Homo sapiens) (UniProt Q04721); assay: small molecules binding Notch2 protein – biochemical, small-molecule microarray, 635 nm fluorescence, stem cell growth factors, primary screen (AID 1073); conditions: higher = more signal
[6] = target: Pro-neuregulin-1, membrane-bound isoform (Homo sapiens) (UniProt Q02297); assay: small molecules binding neuregulin-1 protein – biochemical, small-molecule microarray, fluorescence 635/667, psychiatric disease protein project, primary screen (AID 1075); conditions: NRG1 binding, 635 nm fluorescence, higher = more signal;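 note: score combines 667 nm spot fluorescence with signal to noise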
[7] = test system: Neuregulin-1 EGF-like domain; assay: small molecules binding NRG1 EGF domain – biochemical, small-molecule microarray, 635 nm fluorescence, primary screen (AID 1081); conditions: higher = more signal;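 note: binding of the protein to compounds printed on small-molecule microarray slides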
[8] = FRG1 expression reporter modulators in myotubes – cell-based, C2C12 myotubes, firefly/Renilla luciferase, luminescence, FRG1 inhibition for FSHD, primary screen (AID 1084); conditions: FRG1 promoter luciferase, higher = more signal, called active from +8 up or from −8 down
[9] = small molecules captured by biotinylated probe aFST – biochemical, small-molecule microarray, fluorescence 635/667, stem cell growth factor project, primary screen (AID 1086); conditions: higher = more signal;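 note: score merges 667 nm fluorescence with signal-to-noise of each printed compound spot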
[10] = binders of probe aHhip on microarray, primary screen, stem cell growth factor project, biochemical, small-molecule microarray, fluorescence 635/667 (AID 1087); conditions: higher = more signal;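 note: score merges spot fluorescence at 667nm with spot signal to noise ratio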

Chain of Pro-neuregulin-1, membrane-bound isoform (Homo sapiens) (Q02297 whole entry, looked up, the tested form may be a part, canonical isoform): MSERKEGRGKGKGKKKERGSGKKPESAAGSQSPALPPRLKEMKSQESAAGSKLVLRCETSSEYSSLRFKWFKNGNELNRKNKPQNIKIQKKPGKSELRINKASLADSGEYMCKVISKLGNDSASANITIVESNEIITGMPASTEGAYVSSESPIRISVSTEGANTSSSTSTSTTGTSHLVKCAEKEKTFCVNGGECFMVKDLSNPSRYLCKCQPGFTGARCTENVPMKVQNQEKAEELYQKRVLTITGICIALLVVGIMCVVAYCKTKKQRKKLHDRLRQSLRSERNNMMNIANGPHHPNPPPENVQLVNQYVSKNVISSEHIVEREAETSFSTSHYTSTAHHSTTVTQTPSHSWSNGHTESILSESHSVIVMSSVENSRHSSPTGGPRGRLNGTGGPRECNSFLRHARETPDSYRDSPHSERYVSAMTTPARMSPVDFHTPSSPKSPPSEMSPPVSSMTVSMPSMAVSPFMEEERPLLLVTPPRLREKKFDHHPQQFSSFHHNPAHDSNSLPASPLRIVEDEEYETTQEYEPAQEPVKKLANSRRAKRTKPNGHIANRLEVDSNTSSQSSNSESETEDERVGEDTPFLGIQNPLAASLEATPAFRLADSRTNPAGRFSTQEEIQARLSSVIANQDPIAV
Chain of Neurogenic locus notch homolog protein 2 (Homo sapiens) (Q04721 whole entry, looked up, canonical isoform): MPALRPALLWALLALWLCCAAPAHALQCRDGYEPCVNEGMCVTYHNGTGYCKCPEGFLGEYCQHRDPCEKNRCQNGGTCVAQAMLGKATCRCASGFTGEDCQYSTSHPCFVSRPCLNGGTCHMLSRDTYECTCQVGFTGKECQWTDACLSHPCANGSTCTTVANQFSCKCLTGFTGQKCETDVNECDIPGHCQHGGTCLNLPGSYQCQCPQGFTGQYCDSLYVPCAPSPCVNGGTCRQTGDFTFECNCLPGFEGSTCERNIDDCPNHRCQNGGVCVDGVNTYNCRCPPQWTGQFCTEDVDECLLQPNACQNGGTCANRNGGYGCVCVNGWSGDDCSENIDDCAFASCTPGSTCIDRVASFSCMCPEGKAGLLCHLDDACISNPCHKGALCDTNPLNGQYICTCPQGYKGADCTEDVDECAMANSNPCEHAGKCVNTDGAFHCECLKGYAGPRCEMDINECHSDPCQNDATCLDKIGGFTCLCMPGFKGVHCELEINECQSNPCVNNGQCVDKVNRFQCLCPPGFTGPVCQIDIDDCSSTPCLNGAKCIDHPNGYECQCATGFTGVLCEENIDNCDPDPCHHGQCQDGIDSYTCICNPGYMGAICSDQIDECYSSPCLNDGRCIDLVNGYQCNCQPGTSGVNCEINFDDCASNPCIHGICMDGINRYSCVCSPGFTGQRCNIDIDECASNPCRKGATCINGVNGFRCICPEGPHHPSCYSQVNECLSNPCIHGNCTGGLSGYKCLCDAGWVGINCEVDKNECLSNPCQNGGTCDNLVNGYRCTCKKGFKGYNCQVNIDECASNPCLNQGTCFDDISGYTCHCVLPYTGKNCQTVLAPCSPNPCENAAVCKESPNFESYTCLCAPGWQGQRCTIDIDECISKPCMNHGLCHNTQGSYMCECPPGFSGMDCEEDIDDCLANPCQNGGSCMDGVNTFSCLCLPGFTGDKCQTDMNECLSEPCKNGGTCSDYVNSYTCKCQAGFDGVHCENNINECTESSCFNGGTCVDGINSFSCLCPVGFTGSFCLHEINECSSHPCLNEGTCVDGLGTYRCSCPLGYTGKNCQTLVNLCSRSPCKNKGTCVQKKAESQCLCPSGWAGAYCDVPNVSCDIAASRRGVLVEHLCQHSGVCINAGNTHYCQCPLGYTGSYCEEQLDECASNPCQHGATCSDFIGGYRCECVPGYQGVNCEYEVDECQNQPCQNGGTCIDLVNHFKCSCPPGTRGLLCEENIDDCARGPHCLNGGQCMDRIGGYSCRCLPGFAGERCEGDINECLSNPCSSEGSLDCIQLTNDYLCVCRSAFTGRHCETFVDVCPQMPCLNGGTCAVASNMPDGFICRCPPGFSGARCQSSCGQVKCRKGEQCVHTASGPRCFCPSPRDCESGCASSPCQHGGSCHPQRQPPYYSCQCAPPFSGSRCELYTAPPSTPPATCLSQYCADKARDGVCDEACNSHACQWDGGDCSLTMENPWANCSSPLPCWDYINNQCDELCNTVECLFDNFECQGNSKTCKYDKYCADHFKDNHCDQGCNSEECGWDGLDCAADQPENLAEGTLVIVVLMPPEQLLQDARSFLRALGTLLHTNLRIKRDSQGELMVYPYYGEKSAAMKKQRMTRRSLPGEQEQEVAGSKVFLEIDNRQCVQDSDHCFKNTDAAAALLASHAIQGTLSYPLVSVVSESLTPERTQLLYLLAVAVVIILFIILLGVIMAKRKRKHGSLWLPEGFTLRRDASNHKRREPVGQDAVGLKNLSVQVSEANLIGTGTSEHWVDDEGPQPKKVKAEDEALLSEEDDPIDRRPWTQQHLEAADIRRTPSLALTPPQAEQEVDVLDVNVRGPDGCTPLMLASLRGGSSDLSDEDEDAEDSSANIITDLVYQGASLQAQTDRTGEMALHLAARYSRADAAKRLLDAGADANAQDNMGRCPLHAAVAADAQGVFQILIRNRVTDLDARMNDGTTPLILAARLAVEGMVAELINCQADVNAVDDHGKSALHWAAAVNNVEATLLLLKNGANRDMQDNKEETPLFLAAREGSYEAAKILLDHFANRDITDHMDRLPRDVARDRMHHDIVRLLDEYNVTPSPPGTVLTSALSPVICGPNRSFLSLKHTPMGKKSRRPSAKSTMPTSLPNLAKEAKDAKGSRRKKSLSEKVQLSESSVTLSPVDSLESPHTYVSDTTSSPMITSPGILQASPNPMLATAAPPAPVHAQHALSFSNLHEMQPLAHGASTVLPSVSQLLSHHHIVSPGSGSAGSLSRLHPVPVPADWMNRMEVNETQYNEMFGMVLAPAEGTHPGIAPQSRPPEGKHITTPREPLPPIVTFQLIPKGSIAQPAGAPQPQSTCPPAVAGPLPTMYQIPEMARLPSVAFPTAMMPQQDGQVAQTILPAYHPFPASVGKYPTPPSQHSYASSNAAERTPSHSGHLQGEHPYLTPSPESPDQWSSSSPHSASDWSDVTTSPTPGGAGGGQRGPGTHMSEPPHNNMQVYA

Compound	composite z-score [1]	composite z-score [2]	composite z-score [3]	composite z-score [4]	composite z-score [5]	composite z-score [6]	composite z-score [7]	z-score [8]	composite z-score [9]	composite z-score [10]
CC(CCC(=O)OC[C@H]1O[C@H](C#Cc2ccccc2)C=C[C@@H]1Oc1ccc(C)cc1)=NO[C@H](C)c1cn([C@@H]2COC[C@H]2O)nn1	-0.484	0.522	-0.148	0.0898	-0.31	-0.0103	0.452	-1.03 (inactive)	-0.0115	-0.134
COC(=O)[C@H](C)NC(=O)CCC1CC(OC(=O)NCc2cccc3ccccc23)CC2(CCCC(COC(=O)NCCC(C)C)O2)O1 (stereo not given in full)	-0.478	0.151	-0.167	0.0257	0.0502	0.543	1.02	1.5 (inactive)	0.0638	-0.264
COC(=O)[C@H](C)NC(=O)CCC1CC(OC(=O)NCc2cccc3ccccc23)CC2(CCCC(COC(=O)NCc3cccc(C(F)(F)F)c3)O2)O1 (stereo not given in full)	-0.428	0.182	-0.0316	0.762	1.17	1.09	1.01	-0.374 (inactive)	0.657	-0.271
COC(=O)CC=C[C@@H](C)[C@@H](C=NOC[C@@H](C)[C@H](OCc1ccccc1)C(C)C)NS(=O)(=O)c1ccc(C)cc1	-0.433	0.142	-0.0633	-0.0494	-0.801	-0.267	-0.332	0.539 (inactive)	-0.0646	-0.0003
CO[C@@H]1COC(=O)[C@H](COCc2ccccc2)NC(=O)CC=C[C@@H](C)[C@H](OC)COC(=O)[C@@H](C)NC(=O)CC=C[C@H]1C	-0.459	1.36	-0.191	-0.632	-0.45	-0.637	-0.826	0.696 (inactive)	-0.0711	0.0139
C=CC[C@@H]1C=C[C@H](ON=C2C[C@@H](O)[C@@H](O)[C@@H]3[C@@H]4C(=O)N(CC)C(=O)[C@@H]4CC[C@@H]23)[C@@H](CO)O1	-0.416	1.86	-0.0793	0.228	-0.395	-0.417	-0.33	1.15 (inactive)	0.245	-0.0994
COC(=O)[C@H](C)NC(=O)CCC1CC(OC(=O)NCc2cccc3ccccc23)CC2(CCCC(COC(=O)NCCCN3CCCC3=O)O2)O1 (stereo not given in full)	-0.669	-0.158	-0.141	0.119	1.43	0.567	0.925	-3.13 (inactive)	1.01	0.208
CC(CCN1CCc2nc(-c3ccccc3)c(-c3ccccc3)cc2C1)=NO[C@@H](C)c1cc(-c2c(C)cc(C)cc2C)no1	0.037	0.0468	-0.14	0.155	-0.846	0.129	0.55	0.687 (inactive)	0.0035	-0.13
CCN1C(C)=C(C(=O)OC)[C@@H](c2ccccc2)N2C(=O)[C@](O)(C(=O)OC)CC(C(C)=O)=C12	-0.619	0.159	-0.205	0.372	0.505	-0.125	-0.254	-1.11 (inactive)	0.101	-0.0618
O=C1C=C[C@@H](O)[C@@H]2[C@@H]3C(=O)N(C4CCCCC4)C(=O)[C@@H]3CC[C@@H]12	0.585	0.0002	-0.189	0.442	0.545	0.305	0.968	-0.325 (inactive)	0.265	0.0373
C[C@H]1CC[C@H]2C(=O)O[C@H](CO)CN2[C@@H]1c1ccc(Br)cc1	-0.334	0.544	-0.166	0.051	-0.288	-0.102	-0.238	1.11 (inactive)	-0.148	0.2
COc1ccc(COC(=O)NN=C2C[C@@H](O)[C@@H](O)[C@@H]3[C@@H]4C(=O)N(Cc5ccc6c(c5)OCO6)C(=O)[C@@H]4CC[C@H]23)cc1	1.62	-0.197	-0.0269	-0.0605	-0.546	-0.393	-0.282	1.02 (inactive)	0.648	0.0373
CON=C(C)CCN1CCCCc2nc(C)c(C)cc21	0.367	1.01	0.0121	0.241	0.133	0.525	0.93	0.997 (inactive)	0.437	-0.0296
CCOC(=O)[C@H](Cc1ccccc1)NC(=O)CCC1CC(OC(=O)NCCc2ccc(F)cc2)CC2(CCCC(COC(=O)NCc3cccc(C(F)(F)F)c3)O2)O1 (stereo not given in full)	-0.334	0.0606	0.0102	0.758	1.49	1.28	1.05	-0.342 (inactive)	0.332	-0.121
CCN1C(=O)[C@H]2[C@H]3[C@H](O)[C@H](O)CC(=NOCC[C@@H]4C=C[C@H](OC(C)=O)[C@@H](COC(C)=O)O4)[C@@H]3CC[C@H]2C1=O	-0.298	0.198	-0.0085	0.547	0.522	0.0776	0.314	0.511 (inactive)	0.186	0.259
CC(=O)OC[C@H]1O[C@H](CC=NO[C@H](C)c2cn([C@@H]3COC[C@H]3O)nn2)C=C[C@@H]1OC(C)=O	-0.239	0.0556	-0.131	0.294	0.277	-0.0528	0.422	-0.956 (inactive)	-0.149	-0.0673
CCOC(=O)[C@H](CC(C)C)NC(=O)CCC1CC(OC(=O)NCCc2ccc(F)cc2)CC2(CCCC(COC(=O)NCCOC)O2)O1 (stereo not given in full)	0.12	0.305	-0.043	0.862	1.15	0.32	1.13	1.44 (inactive)	0.158	0.0092
